Compounds with a hit are over-represented: about 3.8% of the library has one in this group of screens.
697 NFkB inh: lowers PMA/ionomycin-induced NF-kB signal in 697 B cells; 697 B-cell NF-kB luciferase reporter, 16 h; inhibition, % at 4 µM; 330,000 tested, 0.33% active; AID 435022; in the data active = inhibition above about 35%
Jurkat NFkB inh: lowers PMA/ionomycin-induced NF-kB signal in Jurkat cells. PMA/ionomycin-induced NF-kB luciferase reporter, luminescence. inhibition, % at 4 µM. 330,000 tested, 0.53% active. AID 435003; in the data active = inhibition above about 50%
Mdm2 MdmX PPI: human Mdm2/MdmX binding inhibition | O15151+Q00987 | SaOS-2 split-luciferase Mdm2/MdmX complementation, luminescence | inhibition, % at 8 µM | 330,000 tested, 3% active | AID 485346;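 active = inhibition of at least 50% at 8 µM in the primary screen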
Shn3 inh set2: reduces Shn3 3'UTR luciferase signal in osteoblasts | Clone20 osteoblast Shn3 3'UTR firefly luciferase, 24 h | inhibition, % at 12.5 µM | 360,000 tested, 0.52% active;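 active = mean inhibition of at least 75% with every replicate also reaching 75%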;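 note: 0% = median of neutral control wells and 100% = pilot-screen positive control compound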
Gli-Sufu antag: Gli-Sufu pathway antagonism. Sufu-KO-LIGHT fibroblasts, Gli luciferase reporter luminescence. inhibition, % at 5 µM. 340,000 tested, 0.74% active. AID 588413;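 active = inhibition above about 55%, limit read from the data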;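 note: 0% = DMSO-treated cells and 100% = wells with medium but no cells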
697 NFkB conf: inhibitors of the PMA/ionomycin-induced NF-kB reporter in 697 B cells, retest; shares compounds with 697 NFkB inh; inhibition, % at 4 µM; AID 449746; 2,000 tested, 35% active; 697 B-cell NF-kB luciferase, 16 h; in the data active = inhibition mostly above about 28%, no sharp cut-off; inactive = mostly below about 22%
Starred values were filed as active, the others as inactive; i = inactive; / = not tested or not shown.

SMILES	697 NFkB inh	Jurkat NFkB inh	Mdm2 MdmX PPI	Shn3 inh set2	Gli-Sufu antag	697 NFkB conf
C(#CC1CCCC1)c1ccc2c(c1)COc1c3ccccc3nn1-2	-102.1	-36.3	-117.6	-145.8	-53.6	/
O=C(CC(O)(CC(=O)OCc1ccccc1)C(=O)OCc1ccccc1)OCc1ccccc1	/	/	/	-3.5	-18.0	/
CC(C)(C)c1ccc(-c2cc(N)n[nH]2)cc1	44.0*	-50.1	27.8	32.6	7.1	45.0*
CCC(=O)N(C1=C(NC)C(=O)c2ccccc2C1=O)C(C)C	51.7*	35.1	-30.4	-18.3	-3.9	47.1*
O=C(CC1C[C@H](C(=O)N2CCOCC2)[C@@]2(CCC3CCCC3)c3[nH]c4ccccc4c3CCN2C1=O)NCc1cccc(C(F)(F)F)c1 (some centres undefined)	/	/	/	79.1	9.5	/
CN(C)S(=O)(=O)c1ccc(NC(=O)N2CCN(c3ccccc3)CC2)cc1	46.1*	-8.6	11.9	-2.6	23.4	28.7*
Cc1ccc(NC(=O)Cn2nc(-c3ccco3)ccc2=O)cc1Cl	5.9	16.2	22.1	17.8	-6.7	/
Cc1cc(-c2csc3nc[nH]c(=S)c23)cc(C)c1C	35.5*	2.1	40.5	-5.0	1.3	-22.2
CCOc1cc(CNc2ccc3c(c2)OCCO3)cc(Br)c1OCC(N)=O	-28.6	7.1	21.5	-20.0	5.7	/
Cn1c(-c2ccccc2)c(/C=N/NC(=O)c2cccnc2)c2ccccc21	-3.5	5.5	34.5	-2.7	-20.3	/
N=c1c(C(=O)NC2CCCC2)cc2c(=O)n3ccccc3nc2n1CCCN1CCOCC1	-5.6	8.4	15.8	-11.8	24.0	/
O=[N+]([O-])c1ccccc1S(=O)(=O)Nc1ccn(Cc2c(F)cccc2Cl)n1	15.6	2.8	35.5	12.6	-5.7	/
O=C(N/N=C/c1cccnc1)c1cc(-c2ccccc2OCc2ccccc2)n[nH]1	35.0*	21.7	22.0	/	11.5	25.9*
CCOC(=O)C1(C)NC(c2ccccc2F)C2C(=O)N(CC)C(=O)C21 (centres undefined)	11.4	5.1	20.5	2.1	-0.2	/
CCSc1nnc([C@@H](NC(=O)OC(C)(C)C)C(C)C)o1	-10.3	10.5	-19.5	15.1	8.8	/
N#CC1=C(N)Oc2cc(N)ccc2C1c1cccnc1 (centres undefined)	-7.0	14.0	-2.5	6.7	-2.3	/
CC1CCN(CCCNC(=O)COc2cc(=O)n(C)c3ccccc23)CC1	36.5*	3.8	29.1	-13.4	7.0	22.8*
O=C(NCCCN1CCCC1=O)c1cccc(NS(=O)(=O)c2ccc(Br)cc2)c1	16.4	16.2	16.0	-2.0	2.4	/
CCN(CC(=O)NCc1ccc(F)cc1)C(=O)/C=C/c1ccc(S(=O)(=O)N(CC)CC)cc1	-2.7	45.7	1.0	9.8	19.4	/
COCC(=O)N1CCN(c2cccc(C(F)(F)F)c2)CC1	18.0	-16.7	13.7	13.2	-1.9	/
CN1CCN(C(=O)c2ccccc2N(Cc2ccccc2)S(=O)(=O)c2ccccc2)CC1	40.4*	13.7	-4.4	-2.3	16.6	25.1*
O=C(Cc1ccc(-n2cccc2)cc1)NCc1ccccc1Cl	-6.0	47.0	34.0	-9.3	-5.2	/
CC(C)CCCN1C(N(C)C)=NC[C@@H]1Cc1ccccc1	-8.9	-12.3	-3.0	78.7	34.4	/
CC1(C)Cc2c(sc3nc(SCC(=O)NCc4ccco4)n(-c4ccccc4)c(=O)c23)CS1	-4.5	-15.0	-13.8	24.2	-18.7	/
CCCC(=O)N1CCCC(c2cc(C(=O)NCc3ccc(F)cc3)no2)C1 (centres undefined)	/	/	/	-6.6	/	/
SMILES	697 NFkB inh	Jurkat NFkB inh	Mdm2 MdmX PPI	Shn3 inh set2	Gli-Sufu antag	697 NFkB conf
Cc1ccc(S(=O)(=O)N2CCOCC2)cc1C(=O)Nc1nc2ccccc2[nH]1	-18.1	-25.5	-13.9	-13.6	1.0	/
Cc1ccc(Nc2nc(N)nc(-c3oc4ccccc4c3C)n2)cc1	-480.3	37.5	25.9	-69.7	11.7	i
COc1ccc(-n2nc(C(=O)NCC(=O)NCCCN3CCOCC3)c3ccccc3c2=O)cc1OC	16.5	-23.7	-1.3	-5.4	8.2	/
COc1ccc(S(=O)(=O)N2CCC(C(=O)N[C@@H](C)C(=O)NC3CC3)CC2)cc1	-4.3	-9.1	12.4	10.9	17.4	/
COc1cc(OC)c(C2=NOC(C(=O)NCc3cccnc3)C2)cc1Cl (centres undefined)	-8.5	28.6	28.5	2.8	-11.2	/
C[C@@H](CN1C2=NC[C@H](Cc3ccccc3)N2C[C@H]1Cc1ccc(O)cc1)NC(=O)CCC1CCCCC1	-13.7	-13.5	46.5	14.8	8.8	/
C#CCOCC1CNC(=S)O1 (centres undefined)	/	/	/	-2.5	/	/
C(=C\c1ccco1)/c1nc2ccccc2[nH]1	-2.8	11.2	-30.0	-38.8	/	/
CCCNC(=O)c1ccc2nc(-c3ccccc3)c(-c3ccccc3)nc2c1	7.0	1.7	11.4	1.3	-7.8	/
Cn1cc(Cl)c(C(=O)Nc2nc3ccccc3s2)n1	-255.6	-88.8	-26.9	-27.8	-91.1	-266.9

Screening results as filed in PubChem.
